HCMV antiviral – human cytomegalovirus inhibition; HFF cells, HCMV-luciferase reporter, 72 h; active compounds read low; AID 1259415; 4.5% of 410,000 active; activity change, negative = inhibition, % at 57.5 µM; in the data active = activity change below about -60%; inconclusive = no clear call, values can overlap the other calls; inactive = above about -39%
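Inhibition of viral replication was scored as loss of reporter luminescence in HFFs infected with HCMV-luciferase (MOI 1 PFU/cell) for 72 h; compounds tested at 2 doses, normalized to buffer and Salinomycin controls.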
Vaccinia Venus – vaccinia inhibition (Venus reporter); Vaccinia virus Venus reporter expression, fluorescence; Potency, µM (titrated, usually from 36.5 µM), for inactives: at the highest dose activity change, negative = inhibition, actives largely listed as inhibitors; AID 720580; 0.46% of 330,000 active; calls by dose curve; tested in A549 cells; note: potency is the fitted concentration of half-maximal effect; nearly all actives have a fitted effect of over 30% in size
Vaccinia mCherry – inhibitors of vaccinia virus infection (mCherry reporter signal); Vaccinia virus mCherry reporter infection, fluorescence; Potency, µM (series often up to 36.5 µM), inactives show top-dose activity change, negative = inhibition, actives largely listed as inhibitors; 0.63% of 310,000 active; AID 720579; calls by dose curve; tested in A549 cells; note: potency is the fitted concentration of half-maximal effect; nearly all actives have a fitted effect of over 35% in size
Tb PYK inh – inhibitors of Trypanosoma brucei pyruvate kinase; Q57TT1; 0.12% of 410,000 active; TbPYK enzyme, Kinase-Glo Plus ATP luminescence, 45 min; Potency, µM (series often up to 76.8 µM), without a hit: at the highest dose activity, negative = inhibition, actives largely listed as inhibitors; note: potency is the fitted concentration of half-maximal effect; nearly all actives have a fitted effect of over 50% in size
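Readout: single end-point luminescence (Kinase-Glo Plus, 10 min). Reaction conditions were TbPYK/substrate plus 130 uM ADP, 45 min at RT, pH 7.2 TEA buffer. No-enzyme wells served as controls, and data were normalized before concentration-response fitting.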
LmPK inhibitor – LmPK (Leishmania mexicana) enzyme inhibition | purified LmPK, Kinase-Glo ATP luminescence, 1 h | 0.37% of 290,000 active | Potency, µM (top dose mostly 57.5 µM), for inactives: at the top dose activity change, negative = inhibition, usual class: inhibitors | Q27686; note: potency is the fitted concentration of half-maximal effect
Target sequence (Q27686 whole entry, looked up): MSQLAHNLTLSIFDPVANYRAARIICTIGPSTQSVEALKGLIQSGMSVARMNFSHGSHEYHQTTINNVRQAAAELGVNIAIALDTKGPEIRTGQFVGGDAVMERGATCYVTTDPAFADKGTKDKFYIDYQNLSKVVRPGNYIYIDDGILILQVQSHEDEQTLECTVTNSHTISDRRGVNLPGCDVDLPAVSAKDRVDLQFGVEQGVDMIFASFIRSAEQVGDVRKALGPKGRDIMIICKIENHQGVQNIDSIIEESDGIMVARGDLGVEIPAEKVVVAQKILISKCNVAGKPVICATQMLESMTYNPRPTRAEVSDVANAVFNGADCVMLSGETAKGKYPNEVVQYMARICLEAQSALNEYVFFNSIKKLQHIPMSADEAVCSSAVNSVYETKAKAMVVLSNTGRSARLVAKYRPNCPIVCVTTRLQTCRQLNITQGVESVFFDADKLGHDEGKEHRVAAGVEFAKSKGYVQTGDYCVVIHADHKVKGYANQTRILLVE
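Purified LmPK (0.1 nM) with 0.5 mM PEP and 0.1 mM ADP in imidazole buffer pH 7.2 with MgCl2/KCl, 1 h at room temperature. ATP formed was read by luciferase luminescence and normalized to no-enzyme and uninhibited controls.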
Active calls of the source: *; i = inactive; ? = inconclusive; / = not tested or not shown; ! = a repeat was not active; [ ] = remark or other dose. Compounds with a hit are over-represented: about 5% of the library has one in this group of screens. Unless noted, calls come from the whole dose curve; as a rule, active = well fitted curve in the direction sought with a large enough effect; inconclusive = small, poorly fitted or top-dose-only effect, or another doubt; inactive = no such curve, though single readings can be large; an effect the other way counts as inactive or inconclusive. % is set by controls: 0 for no effect and ±100 for the full control effect.

SMILES	HCMV antiviral	Vaccinia Venus	Vaccinia mCherry	Tb PYK inh	LmPK inhibitor
CCOc1ccc(S(=O)(=O)N2CCN(C(=O)c3oc4ccc(OC)cc4c3C)CC2)cc1	-11.5	-10.6%	-20.7%	4.9%	/
COc1ccc(N2CCN(CCCNC(=O)c3ccc4nc(Cc5ccccc5)oc4c3)CC2)cc1	-60.4*	-27.0%	-26.9%	-0.7%	/
CCn1c(SCC#N)nc2ccccc2c1=O	0.0	-20.0%	17.4%	0.6%	7.9%
CC(=O)Nc1ccc(Oc2sc(C(=O)c3ccccc3)c(N)c2C#N)cc1	-88.3*	?	/	1.1%	-1.2%
COc1ccc(CCNC(=O)Cn2cnc3scc(-c4ccccc4)c3c2=O)cc1OC	-101.9*	/	/	-2.6%	-0.3%
O=C(Cn1ccccc1=S)c1ccc(Cl)c(Cl)c1	?	-28.4%	i	-22.3%	/
Cc1ccccc1Oc1nc(-c2ccccn2)nc2ccccc12	-99.2*	?	-22.6%	-3.2%	-0.1%
O=Cc1ccc(-c2ccc([N+](=O)[O-])cc2Cl)o1	-66.1*	4.2%	-19.8%	-1.8%	7.6%
COc1ccc(Nc2ccc3c(c2)=NC2(CCCCC2)[N+]=3[O-])cc1	-98.0*	?	?	-12.2%	?
Cc1ccc(S(=O)(=O)N2C[C@@H](C)[C@]3(C2)[C@H](O)[C@H](OC(=O)Nc2cccs2)C[C@H]2C(=O)N(c4ccccc4)C(=O)[C@H]23)cc1	-103.9*	-19.5%	-3.1%	-14.7%	/
NC(Cc1ccccc1)c1csc(NC(=O)c2cccc(OC(F)(F)F)c2)n1 (stereo not given)	-101.1*	?	?	-13.9%	/
CCC(=O)NC(=S)Nc1ccc(S(=O)(=O)NC(C)C)cc1	-109.9*	/	/	-11.3%	2.0%
Cc1[nH]c(=S)c(C#N)c2c1CCCC2	-3.7	-15.5%	i	3.55µM*	5.0%
Cc1cccc(N2C(=O)/C(=C/N3CCN(C(=O)c4ccco4)CC3)C(=O)NC2=S)c1	-5.3	?	/	6.9%	1.3%
Cc1nn(C)c(C)c1/C=C(/C(=O)C(C)C)n1cncn1	17.1	/	/	-0.6%	2.9%
COc1ccc(CC(N)c2csc(NC(=O)c3ccccc3)n2)cc1 (stereo not given)	59.7	-8.7%	20.9%	-5.2%	/
COc1ccc(S(=O)(=O)NC(C(=O)NCCc2ccccn2)C(C)C)cc1 (stereo not given)	-66.5*	-3.5%	-11.5%	1.2%	-6.6%
Cc1nn(CC(=O)Nc2ccc3c(c2)nc(CCN2CCCCC2)n3C)c(=O)c2ccccc12	-62.9*	/	/	1.7%	2.9%
CN(C)c1ccc(N=Nc2ccccc2C(=O)OCC(=O)Nc2ccccc2C(F)(F)F)cc1	-74.6*	-16.4%	-26.5%	3.8%	-3.8%
Cc1noc(C)c1-c1nc(CS(=O)(=O)c2ccccc2)no1	-83.6*	-1.7%[7.34 µM]	i[7.34 µM]	-1.6%	-7.2%
Cc1ccc(C(=O)Nc2cccc([N+](=O)[O-])c2)cc1S(=O)(=O)Nc1ccc(NC(=O)c2ccccc2)cc1	-74.1*	-14.4%	-27.7%	-4.1%	-0.2%
COC(=O)C1CCCN1S(=O)(=O)c1ccc([N+](=O)[O-])cc1 (stereo not given)	16.7	/	/	3.1%	-0.7%
COc1ccccc1N1CCN(C(=O)C2CCCN(S(=O)(=O)c3ccc(C)cc3)C2)CC1 (stereo not given)	0.0	/	/	-18.1%	/
O=c1[nH]c2cc(NCCO)c([N+](=O)[O-])cc2[nH]1	6.5	-4.1%	-10.6%	-3.5%	-5.3%
S=c1[nH]c(-c2ccccc2)cn1/N=C/c1ccncc1	-22.7	-12.1%	-22.3%	?	4.47µM*
SMILES	HCMV antiviral	Vaccinia Venus	Vaccinia mCherry	Tb PYK inh	LmPK inhibitor
O=S1(=O)CCN(Cc2csc(-c3cccs3)n2)CC1	17.7	-3.6%[7.34 µM]	-0.5%[7.34 µM]	-29.0%	?
O=C(NN1C(=O)C2C3C=CC(O3)C2C1=O)c1cccc(O)c1 (stereo not given)	4.8	4.0%	-11.9%	3.5%	0.4%
COc1ccc(CNC(=O)COc2cc(O)c3c(c2)OC(C)(C)CC3=O)c(OC)c1	2.2	1.6%	3.9%	-10.0%	-0.2%
COc1ccc(C2Nc3ccc(NC(C)=O)cc3C(=O)N2Cc2ccccc2)cc1COc1ccc(NC(C)=O)cc1 (stereo not given)	/	-10.1%	-11.6%	/	/
COc1cccc(NC(=O)CN(C)C(C)C(=O)Nc2ccc(S(=O)(=O)N3CCOCC3)cc2)c1 (stereo not given)	-16.6	/	/	9.5%	6.0%
Cn1c(CCN2CCCCC2)nc2cc(NC(=O)COc3ccc([N+](=O)[O-])cc3)ccc21	-74.6*	/	/	-7.0%	-0.8%
COc1ccc(CNC(=O)Nc2nnc([C@@H]3C[C@H](O)[C@@H](CO)O3)s2)cc1	-83.0*	-9.8%	-6.1%	-1.5%	/
Cc1ccc(NS(=O)(=O)c2cc(C(=O)Nc3cccc([N+](=O)[O-])c3)ccc2C)cc1	-39.3	?	?	-13.4%	1.6%
Cn1c2ccccc2c(=O)c2cc(C#CC3(O)CCCCC3)ccc21	-1.7	-21.7%	-5.5%	-21.8%	-5.8%
CCOC(=O)c1c(CSC(=N)N)n(-c2ccc(Br)cc2)c2cc(Br)c(OC(C)=O)cc12	-37.6	-14.0%	-19.1%	1.9%	1.5%
CCOC(=O)c1ccc(NC(=S)N2CCSC2c2ccc(Br)cc2)cc1 (stereo not given)	-61.4*	-8.8%	-13.4%	0.4%	2.2%
CC1=C(C(=O)Nc2ccc(C)cc2C)C(c2ccc(C)o2)NC(=O)N1 (stereo not given)	2.9	/	/	-2.1%	-5.1%
CCCC(=O)Nc1ccc2c(c1)nc(CCN1CCN(c3ccccn3)CC1)n2C	-38.3	-19.0%	i	0.0%	-1.5%
CNc1ccccc1C(C)(C)c1cc(C)[nH]n1	-65.0*	/	/	-25.9%	5.0%
Cc1ccc(Cn2ccsc2=NC(=O)COC(=O)c2ccc(NC(=O)CC#N)cc2)cc1	-7.0	-11.0%	-12.3%	-1.2%	/
COc1ccccc1C(=O)N/C(=C\c1ccccc1)C(=O)NC(Cc1ccccc1)C(=O)O (stereo not given)	4.3	-4.7%	-0.7%	15.5%	10.8%
O=c1c(-c2ccc(O)cc2)coc2cc(O)ccc12	26.1	0.631µM*!	?	4.7%	/
Cc1cc(Cl)c(S(=O)(=O)NCC2CCCO2)cc1OCC(=O)NC1CCCCC1 (stereo not given)	-93.2*	/	/	/	2.8%
CC(Sc1nnc2c(n1)[nH]c1ccccc12)C(=O)N(C)C1CCCCC1 (stereo not given)	-84.7*	3.2%	-14.7%	0.5%	-1.2%
Cc1ccc(CCNC(=O)c2ccc3c(c2)N(Cc2ccccc2)C(=O)c2ccccc2S3=O)cc1 (stereo not given)	-9.2	-15.9%	-25.2%	1.6%	/
CC(C)Oc1ccc(Cn2c(-c3ccco3)n[nH]c2=S)cc1	18.7	?	28.2µM*	2.51µM*	14.1µM*
CC(Nc1nc(-c2ccc(F)cc2)cs1)c1nc2cc(Cl)c(Cl)cc2n1CCCO (stereo not given)	3.2	?	10µM*	-5.1%	/
CCN(C(=O)CSc1nnc(-c2ccco2)n1Cc1ccccc1)C1CCS(=O)(=O)C1 (stereo not given)	?	-14.9%	-3.3%	-19.7%	/
C[C@H](CO)N1C[C@H](C)[C@@H](CN(C)C(=O)Nc2ccccc2)Oc2ccc(NC(=O)C3CC3)cc2C1=O	14.8	-1.3%	i	0.8%	/

Assay outcomes (PubChem BioAssay)
